Drawing on PubChem BioAssay (Tox21), this text covers Potency and outcome for 18 compounds.

“And” between values parts separate entries of the source, which are not always exact repeats. Equal values may be shown once. Inconclusive results are not listed. The source made the active and inactive calls. Unless noted, the call rests on the fitted dose curve; in most records, active means well fitted curve in the direction sought with a large enough effect in the repeat runs; inconclusive means weak or mixed curves; inactive means no such curve, though single readings can be large; an effect the other way counts as inactive or inconclusive.

The nature of experiment [1]: qHTS assay to identify small molecule antagonists of the glucocorticoid receptor (GR) signaling pathway - cell viability counter screen (AID 720693; further: nearly all actives have a fitted effect of over 55% in size; further: potency means the concentration at half of the fitted maximal effect). (In qHTS, concentration-response curves come from the screen itself.)
A short description of experiment [2]: qHTS assay for identifying genotoxic compounds that show differential cytotoxicity against isogenic chicken DT40 cell lines with known DNA damage response pathways - wild type cell line (AID 743012). Further: nearly all actives have a fitted effect of over 60% in size. Further: potency means the concentration at half of the fitted maximal effect. The essentials:
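Quantitative HTS on parental DT40 cells: 40 h compound treatment at 37 C/5% CO2, with viability then determined by CellTiter-Glo luminescence. Values serve as the DNA repair-proficient reference for differential cytotoxicity.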

A short description of experiment [3]: qHTS assay for identifying genotoxic compounds that show differential cytotoxicity against isogenic chicken DT40 cell lines with known DNA damage response pathways - Rev3 mutant cell line (AID 743014). Further: nearly all actives have a fitted effect of over 55% in size. Further: potency means the concentration at half of the fitted maximal effect.
A short description of experiment [4]: qHTS assay for identifying genotoxic compounds that show differential cytotoxicity against isogenic chicken DT40 cell lines with known DNA damage response pathways - Rad54/Ku70 mutant cell line (AID 743015). Further: nearly all actives have a fitted effect of over 60% in size. Further: potency means the concentration at half of the fitted maximal effect.
The nature of experiment [5]: qHTS assay to identify small molecule antagonists of the androgen receptor (AR) signaling pathway - cell viability counter screen (AID 743033; further: nearly all actives have a fitted effect of over 45% in size; further: potency means the concentration at half of the fitted maximal effect).
The target of experiment [6] is Androgen receptor (Homo sapiens) (UniProt P10275). The experiment in a line: qHTS assay to identify small molecule antagonists of the androgen receptor (AR) signaling pathway (AID 743035; active means well fitted inhibition curve with a large enough effect in the signal ratio in the repeat runs, not every such curve was filed as active; the % refers to the signal ratio; further: potency means the concentration at half of the fitted maximal effect). The essentials:
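Cell line: GeneBLAzer AR-UAS-bla GripTite (HEK293). Stimulus: R1881 added after compound. Exposure: 16 h, 37C, 5% CO2. Readout: LiveBLAzer B/G FRET fluorescence after 2 h at room temperature.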

For experiment [7] the target is unchanged. Nature of the experiment: qHTS assay to identify small molecule agonists of the androgen receptor (AR) signaling pathway using the MDA cell line (AID 743040; further: nearly all actives have a fitted effect of over 20% in size). The essentials:
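After a 5 h incubation at 37C and 0% CO2, MDA-kb2 reporter cells were dosed with compounds in DMSO and kept 16 h under the same conditions. Luciferase activity was then read as luminescence with ONE-Glo.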

Experiment [8] in a line: qHTS assay to identify small molecule antagonists of the androgen receptor (AR) signaling pathway using the MDA cell line - cell viability counter screen (AID 743041; further: nearly all actives have a fitted effect of over 45% in size; further: potency means the concentration at half of the fitted maximal effect). The essentials:
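R1881-driven MDA-kb2 AR-luc cells, 3,000/well, were dosed with library compounds for 16 h; cell health came from CellTiter-Fluor fluorescence in the reporter wells.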

Experiment [9] concerns the target Androgen receptor (Homo sapiens) (UniProt P10275). The experiment in a line: qHTS assay to identify small molecule antagonists of the androgen receptor (AR) signaling pathway using the MDA cell line (AID 743042; further: nearly all actives have a fitted effect of over 55% in size; further: potency means the concentration at half of the fitted maximal effect). The essentials:
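Antagonist mode: compounds plus R1881 agonist added to MDA-kb2 AR-luc cells, incubated 16 h at 37C. Luciferase reporter luminescence quantified, with multiplexed CellTiter-Fluor readout for cell viability.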

Experiment [10] has the same target. The experiment in a line: qHTS assay to identify small molecule agonists of the androgen receptor (AR) signaling pathway (AID 743036; active means well fitted activation curve with a large enough effect in the signal ratio in the repeat runs, with a control signal flat, not every such curve was filed as active; the % refers to the signal ratio). The essentials: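 Beta-lactamase under UAS control, stably integrated in HEK293 GripTite cells, reports receptor activation. After 16 h compound treatment, cells received FRET substrate for 2 h at room temperature before fluorescence reading.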

Androgen receptor (Homo sapiens), sequence (P10275 whole entry, looked up): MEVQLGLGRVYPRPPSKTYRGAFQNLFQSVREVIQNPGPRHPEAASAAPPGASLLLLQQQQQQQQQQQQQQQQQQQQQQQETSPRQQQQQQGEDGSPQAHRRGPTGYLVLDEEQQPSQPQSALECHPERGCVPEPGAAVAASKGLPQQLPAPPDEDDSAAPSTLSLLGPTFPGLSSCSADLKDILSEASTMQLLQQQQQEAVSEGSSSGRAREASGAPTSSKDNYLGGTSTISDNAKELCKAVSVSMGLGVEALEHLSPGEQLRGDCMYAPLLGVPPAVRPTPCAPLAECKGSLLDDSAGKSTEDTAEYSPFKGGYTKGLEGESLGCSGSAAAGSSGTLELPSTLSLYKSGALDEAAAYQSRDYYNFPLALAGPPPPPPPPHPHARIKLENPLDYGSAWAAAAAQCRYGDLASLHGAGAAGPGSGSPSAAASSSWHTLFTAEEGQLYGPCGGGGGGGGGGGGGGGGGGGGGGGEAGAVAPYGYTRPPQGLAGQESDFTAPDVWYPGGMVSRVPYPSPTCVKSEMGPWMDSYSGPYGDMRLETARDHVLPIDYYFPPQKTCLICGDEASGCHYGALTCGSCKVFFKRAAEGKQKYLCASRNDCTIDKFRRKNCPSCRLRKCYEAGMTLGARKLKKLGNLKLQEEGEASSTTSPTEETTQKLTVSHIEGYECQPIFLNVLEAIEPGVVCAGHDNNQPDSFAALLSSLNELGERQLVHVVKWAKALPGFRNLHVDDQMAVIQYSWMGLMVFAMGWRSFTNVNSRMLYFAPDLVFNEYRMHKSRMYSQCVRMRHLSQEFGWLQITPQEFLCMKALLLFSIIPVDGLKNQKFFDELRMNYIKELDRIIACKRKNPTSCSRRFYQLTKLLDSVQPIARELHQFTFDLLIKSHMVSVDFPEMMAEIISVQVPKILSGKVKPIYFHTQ

In the case of `Cc1nc(Nc2ncc(C(=O)Nc3c(C)cccc3Cl)s2)cc(N2CCN(CCO)CC2)n1`, the Potency result in [1] and in experiment [5] was “inactive” throughout. Besides, the Potency in [2] is 5.96 µM (active); in experiment [3], 9.44 µM (active); in experiment [4] it was 6.68 µM (active).
As for `CCCCCCC(C)OC(=O)COc1nc(F)c(Cl)c(N)c1Cl` (stereo unspecified), the Potency result in [1] and in [5] was “inactive” throughout. The results for the Potency in experiment [2], in experiment [3] and in experiment [4] were 43.3 µM (active), 38.6 µM (active) and 38.6 µM (active), respectively.
As for `CCCCCCCCCCCCCOP(=O)(O)O`, the Potency entry in experiment [1], in [2], in experiment [3], in experiment [4] and in experiment [5] was “inactive” in each case.
For `Cc1ccc2ccc3cccc4ccc1c2c34`, the Potency entry in experiment [1], in experiment [2], in [3] and in [4] was “inactive” throughout.
Regarding `O=C(O)c1cccc(Cl)n1`, the Potency entry in [1], in experiment [5], in [6], in experiment [7], in experiment [8] and in experiment [9] was “inactive” throughout. The Potency in experiment [2] is 19.3 µM (active); in experiment [3], 61.1 µM (active); in experiment [4], 61.1 µM (active).
With `Cc1cn[nH]c1`, the Potency entry in [1], in experiment [2], in experiment [3], in experiment [4], in experiment [5] and in experiment [6] was “inactive” in each case. The Potency result in experiment [7], in experiment [8] and in experiment [9] was “inactive” throughout. Moreover, in [10], the call was inactive.
As to `N[C@@H](CSSC[C@H](N)C(=O)O)C(=O)O`, the Potency entry in experiment [1], in experiment [2], in experiment [3], in experiment [4], in [5] and in experiment [6] was “inactive” throughout. The Potency result in experiment [7] and in experiment [8] was “inactive” throughout. For the same compound, the outcome in [10] was inactive.
As for `CCc1cccc(C)c1`, the Potency result in experiment [1], in [2], in experiment [3], in experiment [4], in experiment [5] and in experiment [8] was “inactive” in each case.
Turning to `CCN=C1C=CC(=C(c2ccc(N(CC)CC)cc2)c2ccc(N(CC)CC)cc2)c2ccccc21`, the Potency in experiment [1] was 24.4 µM (active); in [2], 0.0192 µM (active); in experiment [3] it was 0.0305 µM (active); in experiment [4], 0.0192 µM (active); in experiment [5], 0.0434 µM (active); in experiment [8], 0.121 µM (active). The Potency in [9] was 0.043 µM (active). In [7], the Potency entry is “inactive”.
As to `C[C@H]1O[C@@H](O[C@H]2[C@@H](O)C[C@H](O[C@H]3[C@@H](O)C[C@H](O[C@H]4CC[C@@]5(C)[C@H](CC[C@@H]6[C@@H]5C[C@@H](O)[C@]5(C)[C@@H](C7=CC(=O)OC7)CC[C@]65O)C4)O[C@@H]3C)O[C@@H]2C)C[C@H](O)[C@@H]1O`, the Potency in experiment [1] is 535 nM (active) and 97.8 nM (active) and 193 nM (active); in [2], 596 nM (active) and 344 nM (active) and 854 nM (active); in experiment [3], 596 nM (active) and 172 nM (active) and 428 nM (active); in [4], 750 nM (active) and 217 nM (active) and 381 nM (active); in experiment [5] it was 84.9 nM (active) and 15.5 nM (active) and 30.6 nM (active); in experiment [6], 338 nM (active) and 61.7 nM (active) and 136 nM (active). For the same compound, the Potency entry in [8] is “inactive”.
As to `CCN=c1cc2oc3cc(NCC)c(C)cc3c(-c3ccccc3C(=O)OCC)c-2cc1C`, the Potency was 21.8 µM (active) and 21.9 µM (active) in [1]; 484 nM (active) and 172 nM (active) in experiment [2]; 384 nM (active) and 137 nM (active) in [3]; 305 nM (active) and 109 nM (active) in experiment [4]; 689 nM (active) and 1.23 µM (active) in experiment [5]; 154 nM (active) in [6]. Further, the Potency is 683 nM (active) and 386 nM (active) in experiment [8]; 108 nM (active) and 96.9 nM (active) in experiment [9]. Further, in [7], the Potency result is “inactive”.
Turning to `NC1(c2ccc(-c3nc4ccn5c(=O)[nH]nc5c4cc3-c3ccccc3)cc2)CCC1`, the Potency entry in [1] is “inactive”. The results for the Potency in [2], in experiment [3] and in experiment [4] were 1.19 µM (active), 5.31 µM (active) and 1.33 µM (active), respectively.
Take `CCCCCCCCCCCCCCCC`: the Potency entry in experiment [1], in experiment [2], in [3], in [4], in experiment [5] and in [8] was “inactive” in each case.
For `CCCN(CCc1cccs1)[C@H]1CCc2c(O)cccc2C1`, the Potency entry in experiment [1], in experiment [5], in [7], in experiment [8] and in experiment [9] was “inactive” throughout. Besides, the values for the Potency in experiment [2], in experiment [3] and in experiment [4] were 18.8 µM (active), 26.6 µM (active) and 23.7 µM (active), respectively.
As for `CCc1ccc(O)c(C(C)(C)C)c1`, the Potency result in experiment [1] is “inactive”. Also, the figures for the Potency in experiment [2], in experiment [3] and in [4] were 43.3 µM (active), 30.6 µM (active) and 30.6 µM (active), respectively.
Consider `CCCCCCCCCCCCN(CCO)CCO`, for which the Potency was 34.5 µM (active) in experiment [1]; 0.86 µM (active) in experiment [2]; 0.172 µM (active) in experiment [3]; 0.609 µM (active) in experiment [4]; 43.5 µM (active) in experiment [5]; 19.3 µM (active) in experiment [8]. The Potency in experiment [9] was 15.3 µM (active). In addition, the Potency result in experiment [7] was “inactive”.
Take `Clc1ccccc1CN1CCc2sccc2C1`: the Potency result in [1], in experiment [5] and in experiment [8] was “inactive” throughout. The values for the Potency in experiment [2], in experiment [3] and in experiment [4] were 23.7 µM (active), 21.1 µM (active) and 26.6 µM (active), respectively.
As for `COCC(=O)O[C@]1(CCN(C)CCCc2nc3ccccc3[nH]2)CCc2cc(F)ccc2[C@@H]1C(C)C`, the Potency is 10.7 µM (active) in experiment [1]; 2.37 µM (active) in experiment [2]; 4.22 µM (active) in [3]; 4.73 µM (active) in experiment [4]; 10.7 µM (active) in [5]; 9.44 µM (active) in [8]. The Potency in experiment [9] is 7.5 µM (active). Also, in experiment [7], the Potency entry is “inactive”.
